Results filed as inconclusive are left out. Where a call stands in place of a potency, no number is given. The source made the active and inactive calls. The call rests on the fitted dose curve; in most records, active means well fitted inhibition curve with a large enough effect; inconclusive means small, poorly fitted or top-dose-only effect; inactive means no such curve, though single readings can be large or run the other way.
assay: Primary qHTS for inhibitors of nuclear receptor binding SET domain protein 2 (NSD2) in an RCH-ACV wild type WT cells (2C) (AID 1645877); details: RCH-ACV (leukaemia line) NSD2 WT (2C) viability, CellTiter-Glo, 72 h; series mostly up to 44.9 µM; further: nearly all actives have a fitted effect of over 70% in size
Potency means the concentration at half of the fitted maximal effect.

Compound	Potency
OC1C(O)C(O)C(O)C(O)C1O (configuration not stated)	inactive
CCCCCCCCOc1ccc(C(=O)c2ccccc2)c(O)c1	inactive
O=C(CCCN1CC=C(n2c(=O)[nH]c3ccccc32)CC1)c1ccc(F)cc1	inactive
CCCCCCCCCCCCOCCOCCOCCOCCOCCOCCOCCOCCOCCO	11.9 µM (active)
CCCCCCCCCCCCCCC[C@H](O)[C@@H](N)CO	5.96 µM (active)
Cc1cc(NS(=O)(=O)c2ccc(N)cc2)nc(C)n1	inactive
Oc1ccccc1C=NCc1ccccc1	inactive
CCOCCn1c(N2CCCN(C)CC2)nc2ccccc21	inactive
Cc1cccc(C)c1NC(=O)CN1CCCC1	inactive
Cc1cc(C)cc(OCC2CNC(=O)O2)c1 (configuration not stated)	inactive
FC(F)(F)C(F)(F)C(F)(F)C(F)(F)C(F)(F)C(F)(F)C(F)(F)C(F)(F)Br	inactive
NC(=O)C1(N2CCCCC2)CCN(CCCC(=O)c2ccc(F)cc2)CC1	inactive
CCN(CC)CCNC(=O)COc1ccc(OC)cc1	inactive
CCCCc1cc2ccccc2c(OCCN(C)C)n1	18.8 µM (active)
CCCCCN=C(N)N/N=C/c1c[nH]c2ccc(OC)cc12	4.73 µM (active)
CCC1Nc2cc(Cl)c(S(N)(=O)=O)cc2S(=O)(=O)N1 (configuration not stated)	inactive

Compound	Potency
CC(=O)Nc1ccc(OC(=O)c2ccccc2OC(C)=O)cc1	inactive
C#C[C@]1(O)CC[C@H]2[C@@H]3CCc4cc(OC)ccc4[C@H]3CC[C@@]21C	inactive
O=S(=O)(O)c1ccc(O)cc1	inactive
CCc1ccc(C(=O)C(C)CN2CCCCC2)cc1 (configuration not stated)	23.7 µM (active)
CC(C)(C)CC(C)(C)c1ccc(O)c(-n2nc3ccccc3n2)c1	inactive
CCN(CC)CCOC(=O)C1(c2ccccc2)CCCC1	inactive
CC(=O)OCC(=O)[C@H]1CC[C@H]2[C@@H]3CCC4=CC(=O)CC[C@]4(C)[C@H]3CC[C@]12C	inactive
O=C1C(O)=C(O)C(=O)C(O)=C1O	inactive
CC(O)Cn1cnc2c1c(=O)n(C)c(=O)n2C (configuration not stated)	inactive
CCOC(=O)[C@H](CCc1ccccc1)N[C@@H](C)C(=O)N1[C@H](C(=O)O)C[C@@H]2CCC[C@@H]21	inactive
C[N+]12CCC(CC1)C(OC(=O)C(O)(c1ccccc1)c1ccccc1)C2 (configuration not stated)	inactive
CN1CCN(CCC(=O)N2c3ccccc3Sc3ccc(C(F)(F)F)cc32)CC1	23.7 µM (active)
NC(N)=NN=C(/C=C/c1ccc([N+](=O)[O-])o1)/C=C/c1ccc([N+](=O)[O-])o1	0.531 µM (active)
CC(=O)Nc1ccc(OCC(O)CNC(C)C)cc1 (configuration not stated)	inactive
Cc1ncc(CO)c(C=O)c1O	inactive
CCCCCCCCNC(C)C(O)c1ccc(SC(C)C)cc1 (configuration not stated)	7.5 µM (active)

Source: PubChem BioAssay (NCATS)
